Reference: PubChem BioAssay (Tox21)
Records with an inconclusive call do not appear. A call without a number means that no potency is given here. A number with no mark means an inactive call. The source made the active and inactive calls. The call rests on the fitted dose curve; in most records, active means well fitted cell-killing curve with a large enough effect in the repeat runs (not every such curve was filed as active); inconclusive means weak or mixed curves, or effect the other way; inactive means no such curve, though single readings can be large or run the other way.

Assay: qHTS assay to identify small molecule antagonists of the farnesoid-X-receptor (FXR) signaling pathway - cell viability counter screen (AID 743221); further: nearly all actives have a fitted effect of over 50% in size
Conditions: FXR-bla HEK293T viability, CellTiter-Glo luminescence, 16 h; series mostly up to 62.6 µM
Text: National Center for Advancing Translational Sciences [NCATS]
NIH Chemical Genomics Center [NCGC]
U.S. Environmental Protection Agency [EPA]
National Institutes of Environmental Health Sciences [NIEHS]
National Toxicology Program [NTP]
U.S. Food and Drug Administration [FDA]
The farnesoid-X-receptor (FXR), a nuclear hormone receptor, is highly expressed in liver, intestine, kidney and adrenal cortex. Natural ligands of FXR are the bile acids (Cholic acid, Chenodeoxy cholic acid etc). FXR is an important regulator of diverse metabolic pathways, including the bile acid homeostasis, lipid and glucose metabolisms. FXR regulates the expression of target genes by binding either as a monomer or as a heterodimer with the retinoid X receptor (RXR). Numerous studies have reported that FXR exerts protective function during cholestasis, diabetes, liver regeneration, and cancer. To identify compounds that inhibit FXR signaling, GeneBLAzer FXR-UAS-bla HEK 293T cell line (Invitrogen, Carlsbad, CA) containing a beta-lactamase reporter gene under the control of a UAS response element was used to screen the Tox21 10K compound library. The cytotoxicity of the Tox21 compound library against the FXR-bla cell line was tested in parallel by measuring the cell viability using CellTiter-Glo assay in the same wells.
Tox21 Assay Protocol Summary:
FXR-bla cells were dispensed at 5000 cells/5uL/well in 1536-well black wall/clear bottom plates using a Multidrop Combi (Thermo Fisher Scientific, Waltham, MA) dispenser. After the assay plates were incubated at 37 C and 5% CO2 for 5 h, 23 nL of compounds dissolved in DMSO, positive controls or DMSO only was transferred to the assay plate by a Pintool station (Kalypsys, San Diego, CA), followed by addition of 1 uL Chenodeoxycholic acid (50 uM, final concentration in the wells). The assay plates were incubated at 37C for 16 h. After 1 uL of LiveBLAzerTM B/G FRET substrate was added using a Bioraptr Flying Reagent Dispenser (FRD) workstation (Beckman Coulter, Indianapolis, IN), the plates were incubated at room temperature for 2 h, and fluorescence intensity was measured by an Envision plate reader (PerkinElmer, Shelton, CT). For cell viability readout that measures cytotoxicity, 4uL/well of CellTiter-Glo reagent was added into the assay plates using a Bioraptr FRD. After 30 min incubation at room temperature, the luminescence intensity in the plates was measured using a ViewLux plate reader (PerkinElmer).

| Compound | Potency | activity change, negative = cytotoxicity |
| --- | --- | --- |
| CC1CCc2nccnc21 (stereo not given) | inactive |  |
| CCCCCCCCCCCCCCN(C)C | inactive |  |
| C/C(C=O)=C\c1ccccc1 | inactive |  |
| CC(C)(O)CCc1ccccc1 | inactive |  |
| CC(=O)OCCC(C)CC(C)(C)C (stereo not given) | inactive |  |
| Nc1nc2ccc(OC(F)(F)F)cc2s1 | inactive |  |
| CCC(=O)OCc1ccc(OC)cc1 | inactive |  |
| O=C(CCS)OCC(COC(=O)CCS)(COC(=O)CCS)COC(=O)CCS | inactive |  |
| CCN(CC)c1cccc(O)c1 | inactive |  |
| [Cl][Nd]([Cl])[Cl] | inactive |  |
| O=C(NS(=O)(=O)/C=C/c1ccccc1)c1ccc(F)cc1Cl | inactive |  |
| CCCCC[C@H](O)/C=C/[C@H]1[C@H](O)CC(=O)[C@@H]1C/C=C\CCCC(=O)O | inactive |  |
| CC(=O)OCC(=O)[C@@]1(OC(C)=O)[C@@H](C)C[C@H]2[C@@H]3C[C@H](F)C4=CC(=O)C=C[C@]4(C)[C@@]3(F)[C@@H](O)C[C@@]21C | inactive |  |
| O=C1OC[C@H](Cc2cccc(O)c2)[C@H]1Cc1cccc(O)c1 | inactive |  |
| O=c1[nH][nH]c(=O)c2cc([N+](=O)[O-])ccc12 | inactive |  |
| CCCCCCCC/C=C/C(=O)O | inactive |  |
| COc1ccc(C2C(=O)c3ccccc3C2=O)cc1 | inactive |  |
| O=NN(CCCl)C(=O)NCCCl | inactive |  |
| CCN(CC)c1ccc(C(=C2C=CC(=[N+](CC)CC)C=C2)c2ccc(S(=O)(=O)O)cc2S(=O)(=O)[O-])cc1 | inactive |  |
| CCN(CC)CC(=O)Nc1c(C)cccc1C(=O)OC | inactive |  |

| Compound | Potency | activity change, negative = cytotoxicity |
| --- | --- | --- |
| Cc1ccc2c(c1)CCCN2 | inactive |  |
| N[C@@H](Cc1cc(I)c(O)c(I)c1)C(=O)O | inactive |  |
| O=C(O)CCCc1c[nH]c2ccccc12 | inactive |  |
| Nc1ccc(S(=O)(=O)NCc2ccccc2)cc1 | inactive |  |
| COc1ccc(C)cc1 | inactive |  |
| CC(=O)c1ccc[nH]1 | inactive |  |
| COc1ccc(C(=O)NCc2ccc(OCCN(C)C)cc2)cc1OC | inactive |  |
| CC(C)COC(=O)c1ccc(O)cc1 | inactive |  |
| C=C(C)c1ccccc1 | inactive |  |
| O=C1[C@@H]2[C@H]3CC[C@H](C3)[C@@H]2C(=O)N1CCCCN1CCN(c2ncccn2)CC1 | inactive |  |
| COC(CC(C)CCCC(C)(C)O)OC (stereo not given) | inactive |  |
| CCC(Cl)CC(Cl)C(Cl)C(Cl)C(Cl)C(C)Cl (stereo not given) |  | -0.0192% [at 13.2 µM] |
| CC(C)C1CCC(C(=O)N[C@H](Cc2ccccc2)C(=O)O)CC1 (stereo not given in full) | inactive |  |
| CCCCCC | inactive |  |
| CC(=O)C(=O)CC(C)C | inactive |  |
| Cc1cc(CCC(=O)OCCOCCOCCOC(=O)CCc2cc(C)c(O)c(C(C)(C)C)c2)cc(C(C)(C)C)c1O | inactive |  |
| CCCCCCCCCCCCCC(=O)OCC(O)CO (stereo not given) | inactive |  |
| COC(=O)Nc1nc2ccc(C(=O)C3CC3)cc2[nH]1 | inactive |  |
| CC[C@H]1OC(=O)[C@H](C)[C@@H](O[C@H]2C[C@@](C)(OC)[C@@H](O)[C@H](C)O2)[C@H](C)[C@@H](O[C@@H]2O[C@H](C)C[C@H](N(C)C)[C@H]2O)[C@](C)(O)C[C@@H](C)CN(C)[C@H](C)[C@@H](O)[C@]1(C)O | inactive |  |
| CCCCCCCCCCCCCCCCCC(=O)OCC(CC)CCCC (stereo not given) | inactive |  |
